Experimental data reported in PubChem BioAssay (Tox21).
Inconclusive results are not listed. Activity calls are given as the source filed them. Unless noted, the call rests on the fitted dose curve; in most records, active means well fitted curve in the direction sought with a large enough effect in the repeat runs; inconclusive means weak or mixed curves; inactive means no such curve, though single readings can be large; an effect the other way counts as inactive or inconclusive.

What was measured:
[1] = qHTS assay to identify small molecule agonists of the vitamin D receptor (VDR) signaling pathway - cell viability counter screen (AID 743224); further: nearly all actives have a fitted effect of over 50% in size
How it was run: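 VDR-bla cells, 4 h after plating, exposed to compounds for 16 h at 37C; viability then read in the same wells as CellTiter-Glo luminescence after 30 min at room temperature, following the bla FRET read.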

[2] = qHTS assay to identify small molecule antagonists of the vitamin D receptor (VDR) signaling pathway - cell viability counter screen (AID 743225); further: nearly all actives have a fitted effect of over 50% in size
How it was run: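 Parallel cytotoxicity test: VDR-UAS-bla HEK 293T, 3 nM (final) 1-alpha,25-dihydroxyvitamin D3 with test compound, 16 h, 37C. Endpoint is CellTiter-Glo luminescence in the same wells.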

[3] = qHTS assay to identify small molecule agonists of the NFkB signaling pathway (AID 1159509; active means well fitted curve in the direction sought with a large enough effect in the signal ratio in the repeat runs, not every such curve was filed as active; the % refers to the signal ratio)
How it was run: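 ME-180 NFkB-bla, 2,000 cells/well, overnight plating; cpd pinned in DMSO, 5 h 37 C; B/G FRET substrate 1.5 h RT; ex 405, em 460/530 nm.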

[4] = qHTS assay to identify small molecule agonists of the NFkB signaling pathway - cell viability counter screen (AID 1159515; calls by dose curve; further: nearly all actives have a fitted effect of over 55% in size)
How it was run: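 NFkB-bla ME-180 cells, 2,000/well, plated overnight at 37 C; compound added for 5 hr at 37 C. Viability read in the same wells as the bla reporter, by CellTiter-Glo luminescence after 30 min at room temperature.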

[5] = qHTS assay to identify small molecule agonists of the endoplasmic reticulum stress response signaling pathway (AID 1159516; active means well fitted activation curve with a large enough effect in the signal ratio in the repeat runs, not every such curve was filed as active; the % refers to the signal ratio)
How it was run: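 CellSensor ESRE-bla HeLa cells, 1,500 per well, plated overnight, then exposed to compounds for 5 hr at 37 C. Beta-lactamase reporter read with LiveBLAzer B/G FRET substrate after 2 hr at room temperature, 405 nm excitation, 460 and 530 nm emission.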

[6] = qHTS assay to identify small molecule agonists of the endoplasmic reticulum stress response signaling pathway - cell viability counter screen (AID 1159517; calls by dose curve;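 further: HeLa cells carrying an ER stress response element beta-lactamase reporter; nearly all actives have a fitted effect of over 50% in size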)
How it was run: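 ESRE-bla HeLa cells, 1,500 per well, seeded overnight then treated with compounds for 5 hr at 37 C. After the beta-lactamase read, viability in the same wells is measured by CellTiter-Glo luminescence after 30 min at room temperature.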

[7] = qHTS assay to identify small molecule antagonists of the retinoid-related orphan receptor gamma (ROR-gamma) signaling pathway - cell viability counter screen (AID 1159520); further: nearly all actives have a fitted effect of over 50% in size
How it was run: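 Tet-on ROR gamma CHO cells were given compounds for 2 hr, then doxycycline hyclate at 1 uM final, and incubated 16 hr at 37 C. Viability was measured as ATP content by CellTiter-Glo luminescence.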

[8] = target: Nuclear receptor ROR-gamma (Homo sapiens) (UniProt P51449); test: qHTS assay to identify small molecule antagonists of the retinoid-related orphan receptor gamma (ROR-gamma) signaling pathway (AID 1159521)
How it was run: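 Decreased RORE-driven luciferase luminescence indicates antagonism. Tet-on RORγ CHO cells received compound, then 1 uM final doxycycline 2 h later; signal read after 16 h incubation.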

[9] = qHTS assay to identify small molecule agonists of the AP-1 signaling pathway - cell viability counter screen (AID 1159525; calls by dose curve; further: nearly all actives have a fitted effect of over 55% in size)
How it was run: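 AP-1-bla ME-180 cells in Opti-MEM with 0.5% dialyzed FBS, compound exposure 5 h at 37 C in 15-point titration. Viability read in the same wells as ATP content by CellTiter-Glo luminescence, normalised to tetra-n-octylammonium bromide and DMSO controls.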

[10] = qHTS assay to identify small molecule agonists of the AP-1 signaling pathway (AID 1159526; calls by dose curve)
[11] = target: Retinoic acid receptor RXR-alpha (Homo sapiens) (UniProt P19793); test: qHTS assay to identify small molecule agonists of the RXR signaling pathway (AID 1159527; calls by dose curve; further: nearly all actives have a fitted effect of over 35% in size)
Retinoic acid receptor RXR-alpha (Homo sapiens), sequence (P19793 whole entry, looked up): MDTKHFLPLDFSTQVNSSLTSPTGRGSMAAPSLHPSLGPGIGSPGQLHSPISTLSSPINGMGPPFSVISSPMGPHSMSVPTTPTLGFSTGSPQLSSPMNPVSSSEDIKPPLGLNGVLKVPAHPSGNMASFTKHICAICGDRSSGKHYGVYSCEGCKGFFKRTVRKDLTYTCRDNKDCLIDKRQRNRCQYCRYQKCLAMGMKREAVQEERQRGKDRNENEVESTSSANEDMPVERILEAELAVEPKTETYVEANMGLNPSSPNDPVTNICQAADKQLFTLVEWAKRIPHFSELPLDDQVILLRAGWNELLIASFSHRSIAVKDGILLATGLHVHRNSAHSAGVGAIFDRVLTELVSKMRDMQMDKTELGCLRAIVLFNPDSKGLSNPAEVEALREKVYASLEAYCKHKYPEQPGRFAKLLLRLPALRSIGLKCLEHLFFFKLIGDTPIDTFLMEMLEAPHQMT
How it was run: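 16 hr incubation of compound-treated RXR-alpha-UAS-bla HEK 293T cells (2% charcoal-stripped FBS, 37 C) preceded a 2 hr room-temperature LiveBLAzer FRET substrate step and blue/green fluorescence measurement.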

[12] = qHTS assay to identify small molecule agonists of the RXR signaling pathway - cell viability counter screen (AID 1159529)
How it was run: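 In this parallel viability measure, GeneBLAzer RXR-alpha HEK 293T cells (2% charcoal-stripped FBS) were given a 5 hr preincubation, treated with compounds 16 hr at 37 C, and read by CellTiter-Glo luminescence.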

[13] = qHTS assay to identify small molecule antagonists of the retinoid acid receptor (RAR) signaling pathway - cell viability counter screen (AID 1159551); further: nearly all actives have a fitted effect of over 35% in size
How it was run: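 C3RL4 RARE-luciferase cells, 1,000/well, incubated overnight, then dosed with compound plus 1 uM retinol (final). After 6 hr at 37 C, viability read by CellTiter-Glo ATP luminescence following 30 min at room temperature.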

[14] = qHTS assay to identify small molecule antagonists of the retinoic acid receptor (RAR) signaling pathway (AID 1159552; further: nearly all actives have a fitted effect of over 50% in size)
How it was run: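 C3RL4 RARE-luc cells, overnight plating; retinol 1 uM final added right after compound; 6 hr 37 C; luciferase read at 30 min RT.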

[15] = qHTS assay to identify small molecule agonists of the retinoic acid receptor (RAR) signaling pathway (AID 1159553); conditions: C3RL4 RARE luciferase reporter, agonist, 6 h; activation: at 73.3 µM (top of the series)
How it was run: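 C3RL4 RARE-luciferase cells were seeded at 1,000/well and grown overnight at 37 C, then exposed to compounds for 6 hr at 37 C, 5% CO2. Luciferase reagent was added and luminescence was read after 30 min at room temperature.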

[16] = qHTS assay to identify small molecule antagonists of the estrogen related receptor (ERR) signaling pathway from Tox21 library - cell viability counter screen (AID 1224834); further: nearly all actives have a fitted effect of over 30% in size
How it was run: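 ERR reporter cells, 2,000 per well, rested 6 h, then exposed to compound in DMSO for 17.5 hours at 37 C. Viability read as fluorescence after 30 min with CellTiter-Fluor.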

[17] = target: Luciferin 4-monooxygenase (Photinus pyralis) (UniProt P08659); test: qHTS assay to identify small molecule inhibitors of firefly luciferase (AID 1224835); further: nearly all actives have a fitted effect of over 25% in size
Luciferin 4-monooxygenase (Photinus pyralis), sequence (P08659 whole entry, looked up): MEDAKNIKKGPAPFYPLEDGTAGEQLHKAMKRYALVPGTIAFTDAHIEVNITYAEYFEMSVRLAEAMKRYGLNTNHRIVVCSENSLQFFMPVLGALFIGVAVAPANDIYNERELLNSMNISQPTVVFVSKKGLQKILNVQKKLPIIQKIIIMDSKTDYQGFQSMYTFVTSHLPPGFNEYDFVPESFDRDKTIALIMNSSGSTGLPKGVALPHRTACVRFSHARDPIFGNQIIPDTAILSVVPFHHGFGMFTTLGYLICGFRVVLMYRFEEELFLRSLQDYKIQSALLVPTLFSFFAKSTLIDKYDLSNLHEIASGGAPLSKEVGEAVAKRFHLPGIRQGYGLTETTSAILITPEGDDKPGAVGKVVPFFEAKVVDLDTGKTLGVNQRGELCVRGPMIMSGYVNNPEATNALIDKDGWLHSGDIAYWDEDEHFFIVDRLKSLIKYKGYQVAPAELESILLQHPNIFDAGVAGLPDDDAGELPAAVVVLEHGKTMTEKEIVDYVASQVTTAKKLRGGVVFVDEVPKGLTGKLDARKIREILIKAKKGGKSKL
How it was run: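 Biochemical qHTS: compounds run as interplate titrations against purified firefly enzyme, with D-luciferin and ATP each at its KM concentration. Light output recorded by CCD imaging.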

[18] = qHTS assay to identify small molecule agonists of the constitutive androstane receptor (CAR) signaling pathway - cell viability counter screen (AID 1224836); further: nearly all actives have a fitted effect of over 45% in size
How it was run: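 Using CellTiter-Fluor, viability of HepG2 cells harbouring hCAR and CYP2B6-2.2kb was measured following 23 h incubation with a 15-concentration compound series plus PK11195 (0.75 uM final).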

[19] = qHTS assay to identify small molecule antagonists of the constitutive androstane receptor (CAR) signaling pathway - cell viability counter screen (AID 1224837); further: nearly all actives have a fitted effect of over 45% in size
How it was run: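 HepG2 cells stably carrying hCAR and CYP2B6-2.2kb reporter, stimulated with 50 nM CITCO and compounds at 15 concentrations for 23 h at 37 C. Viability measured by CellTiter-Fluor fluorescence.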

[20] = target: Nuclear receptor subfamily 1 group I member 3 (Homo sapiens) (UniProt Q14994); test: qHTS assay to identify small molecule antagonists of the constitutive androstane receptor (CAR) signaling pathway (AID 1224838); further: nearly all actives have a fitted effect of over 40% in size
Nuclear receptor subfamily 1 group I member 3 (Homo sapiens), sequence (Q14994 whole entry, looked up): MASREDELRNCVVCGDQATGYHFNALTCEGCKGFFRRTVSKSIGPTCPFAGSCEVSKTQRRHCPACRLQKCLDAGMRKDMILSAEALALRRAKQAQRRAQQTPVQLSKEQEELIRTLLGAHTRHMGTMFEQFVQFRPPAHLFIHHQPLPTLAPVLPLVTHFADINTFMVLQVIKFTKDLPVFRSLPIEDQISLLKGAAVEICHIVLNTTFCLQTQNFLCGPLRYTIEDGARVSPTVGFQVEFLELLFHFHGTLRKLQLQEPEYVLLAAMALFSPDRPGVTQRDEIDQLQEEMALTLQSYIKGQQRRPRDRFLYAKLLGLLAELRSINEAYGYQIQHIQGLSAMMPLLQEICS
How it was run: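 HepG2 cells stably carrying hCAR and a CYP2B6-2.2kb luciferase reporter, seeded 4 hrs before compound (15 concentrations). Stimulated with 50 nM CITCO for 24 hr at 37 C. ONE-Glo luminescence read after 30 min at room temperature.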

Measured: Potency

O=c1[nH]c(=O)c2ccccc2o1
not listed: [20]
inactive: all other assays above

CC(C)(C)NCCO
not listed: [20]
inactive: all other assays above

C[C@H](CCC(=O)NCC(=O)O)[C@H]1CC[C@H]2[C@@H]3[C@H](O)C[C@@H]4C[C@H](O)CC[C@]4(C)[C@H]3C[C@H](O)[C@]12C
not listed: [2] | [20]
inactive: all other assays above

CCCO
not listed: [20]
inactive: all other assays above

CCC(C)N (stereo unspecified)
not listed: [20]
inactive: all other assays above

CCC(=O)c1ccc(O)cc1
inactive: all assays above

CO[Si](CCCCl)(OC)OC
inactive: all assays above

C1=CCC(c2ccccc2)CC1 (stereo unspecified)
not listed: [20]
inactive: all other assays above

CCC(=O)OCCC(C)CCC=C(C)C (stereo unspecified)
not listed: [1] | [2]
inactive: all other assays above

Cc1c(C(C)C)c(=O)n(-c2ccccc2)n1C
not listed: [2]
inactive: all other assays above

CN(C)CCCNCCC#N
not listed: [2]
inactive: all other assays above

c1ccccc1
not listed: [20]
inactive: all other assays above

C=CC(C)(O)CC/C=C(\C)CC (stereo unspecified)
not listed: [20]
inactive: all other assays above

O=C(O)C(=O)Nc1cccc(-c2nn[nH]n2)c1
not listed: [20]
inactive: all other assays above
